# Screening data from PubChem.
# CHX counter: Cycloheximide Counterscreen for Small Molecule Inhibitors of Shiga Toxin | cell reporter, cycloheximide protein synthesis inhibition counterscreen | max response, % | hit rate 12% among 300,000 | AID 2314, 2010; in the data active = max response mostly above about 13%, no sharp cut-off; inactive = mostly below about 14%; note: read at 38.3 µM for the half of the compounds with a filed dose; 0% is about no effect
# Sm TGR block: qHTS Assay for the Inhibitors of Schistosoma Mansoni Peroxiredoxins; AID 485364, 2010; Potency, µM (top dose mostly 114 µM), without a hit: at the top dose activity change, negative = inhibition, most hits filed as inhibitors; hit rate 3% among 360,000; purified TGR, DTNB reduction, TNB absorbance 405 nm; note: potency is the fitted concentration of half-maximal effect; % is set by controls: 0 for no effect and ±100 for the full control effect; nearly all actives have a fitted effect of over 60% in size
#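 TGR 20 nM + NADPH 100 uM (dispensed conc.), cpd preinc 15 min RT; start with NADPH (500 uM addition) then DTNB (15 mM addition). Kinetic TNB absorbance, 405 nm filter. Four-parameter Hill fit across titration.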
# TbPYK inhibitor: qHTS of Trypanosoma Brucei Inhibitors | Potency, µM (highest dose often 76.8 µM), for the others: at the highest dose activity, negative = inhibition, most hits filed as inhibitors | pyruvate kinase (Trypanosoma brucei), Q57TT1 | hit rate 0.12% among 410,000 | TbPYK enzyme, Kinase-Glo Plus ATP luminescence, 45 min; note: potency is the fitted concentration of half-maximal effect; % is set by controls: 0 for no effect and ±100 for the full control effect; nearly all actives have a fitted effect of over 50% in size
#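 Readout: single end-point luminescence (Kinase-Glo Plus, 10 min). Reaction conditions were TbPYK/substrate plus 130 uM ADP, 45 min at RT, pH 7.2 TEA buffer. No-enzyme wells served as controls, and data were normalized before concentration-response fitting.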
# Shiga toxin inh: A qHTS for Small Molecule Inhibitors of Shiga Toxin. Vero cells, Shiga toxin protein synthesis inhibition reporter. inhibition, % at 38.7 µM. hit rate 9.2% among 290,000. AID 2315, 2010; in the data active = inhibition mostly above about 28%, no sharp cut-off; inactive = mostly below about 43%; note: 0% is about no effect
# FBPA Giardia inh: qHTS Assay for Inhibitors of Fructose-1,6-bisphosphate Aldolase from Giardia Lamblia; purified Giardia FBPA; Potency, µM (highest dose often 59.6 µM), without a hit: at the top dose activity, negative = inhibition, hits mostly inhibitors; hit rate 0.71% among 290,000; note: potency is the fitted concentration of half-maximal effect; % is set by controls: 0 for no effect and ±100 for the full control effect; nearly all actives have a fitted effect of over 55% in size
# Target sequence (A8B2U2 whole entry, looked up): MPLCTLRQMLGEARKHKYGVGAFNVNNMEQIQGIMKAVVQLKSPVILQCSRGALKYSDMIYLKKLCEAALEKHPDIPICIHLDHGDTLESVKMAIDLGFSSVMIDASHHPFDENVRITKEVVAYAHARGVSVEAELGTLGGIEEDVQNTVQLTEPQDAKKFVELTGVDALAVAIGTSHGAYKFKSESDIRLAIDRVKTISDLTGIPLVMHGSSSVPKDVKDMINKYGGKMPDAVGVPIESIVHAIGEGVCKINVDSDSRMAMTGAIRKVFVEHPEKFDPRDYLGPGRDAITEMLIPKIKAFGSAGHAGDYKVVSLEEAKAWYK
#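 Giardia FBPA (40 nM reagent) was preincubated 10 min at RT with compound (up to 57.5 uM final), then substrate plus GAPDH/TPI/NAD/arsenate coupling system with diaphorase/resazurin was added; resorufin fluorescence (525/598 nm) was read after 20 min.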
# LmPK inh: qHTS Assay for Inhibitors of Leishmania Mexicana Pyruvate Kinase (LmPK); purified LmPK, Kinase-Glo ATP luminescence, 1 h; Potency, µM (highest dose often 57.5 µM), for inactives: top-dose activity change, negative = inhibition, most hits filed as inhibitors; hit rate 0.37% among 290,000; AID 1721, 2009; note: potency is the fitted concentration of half-maximal effect; % is set by controls: 0 for no effect and ±100 for the full control effect
#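 Kinase-Glo luminescence read after 1 h RT reaction of 0.1 nM LmPK with 0.5 mM PEP and 0.1 mM ADP. Activity scaled between uninhibited and enzyme-free controls.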
# * hit, by the source's call; ? = inconclusive; . = no result given. Many of the other results were omitted from the sample, so hits are more common in it than they were. Unless noted, calls come from the whole dose curve; as a rule, active = well fitted curve in the direction sought with a large enough effect; inconclusive = small, poorly fitted or top-dose-only effect, or another doubt; inactive = no such curve, though single readings can be large; an effect the other way counts as inactive or inconclusive.
SMILES,CHX counter,Sm TGR block,TbPYK inhibitor,Shiga toxin inh,FBPA Giardia inh,LmPK inh
Cc1ccc(C)c(CN2C(=O)c3ccccc3Sc3ccc(C(=O)NCc4ccc5c(c4)OCO5)cc32)c1,-7,0%,-7%,-7,.,.
Fc1ccc(-c2nnc(-c3ccc(Cl)cc3Cl)o2)cc1,22*,3%,1%,43*,0%,-14%
Cn1c2ccccc2c(=O)c2ccc(NCc3ccc4c(c3)OCO4)cc21,.,.,-6%,.,.,.
CN1C2CCC1/C(=C/c1ccccn1)C(=O)/C2=C\c1ccccn1,-6,-25%,-13%,-8,-10%,-5%
COc1cccc(C2=Nn3c(nnc3-c3cc(OC)cc(OC)c3)SC2)c1,-3,.,.,-3,-5%,.
Cc1ccccc1/C=C/C(=O)c1ccc([N+](=O)[O-])o1,.,2µM*,-8%,.,.,.
O=C(/C=C/c1ccco1)Oc1ccc(C(=S)N2CCOCC2)cc1,35*,-7%,-14%,41,-4%,18%
CC[C@H](C)[C@H](N)C(=O)N[C@@H](CCCNC(=N)N)C(=O)N[C@@H](CCC(N)=O)C(=O)NCC(=O)N1CCC[C@H]1C(=O)N[C@@H](CCCCN)C(=O)N[C@@H](CCC(=O)O)C(=O)N1CCC[C@H]1C(=O)N[C@@H](Cc1ccccc1)C(=O)N[C@@H](CCCNC(=N)N)C(=O)N[C@@H](CC(=O)O)C(=O)N[C@@H](Cc1ccc(O)cc1)C(=O)N[C@H](C(=O)N[C@@H](CC(=O)O)C(=O)N[C@@H](CCCNC(=N)N)C(=O)N[C@@H](Cc1ccccc1)C(=O)N[C@@H](Cc1ccc(O)cc1)C(=O)N[C@@H](CCCCN)C(=O)N[C@H](C(=O)N[C@@H](CC(C)C)C(=O)O)[C@@H](C)O)C(C)C,-2,.,.,11,1%,.
COc1ccc(Nc2cc3n(c(=O)n2)CCc2cc(OC)c(OC)cc2-3)cc1,17,?,7%,27,-20%,-3%
CCOc1c(C=C(C#N)C#N)c2ccccc2n1CC,-2,28µM*,-11%,-12,3%,-1%
Cc1c(C(=O)NCc2cccnc2)sc2nc(-c3ccccc3)cn12,24*,-3%,-11%,31*,5%,-14%
Nc1nnc(-c2ccc(Cl)c(Cl)c2)s1,25*,1%,-6%,21,2%,-2%
CCOC(=O)C1(Cc2cccc(Cl)c2)CCCN(C(=O)CCOC)C1 (stereo not given),13*,1%,11%,18,-5%,2%
COc1ccc(/C(N)=N/OC(=O)c2ccc([N+](=O)[O-])c(C)c2)cc1OC,5,2%,-2%,8,1%,-1%
CCOC(=O)C1CCN(CC(C)(C)NS(=O)(=O)c2ccccc2)CC1,-3,-4%,28%,-19,?,-4%
CCCNC(C)C(=O)Nc1c(C)csc1C(=O)OC (stereo not given),.,3%,-11%,.,.,.
COc1cccc(NC(=O)Nc2cccc(C(=O)O)c2)c1,26*,-1%,2%,47*,9%,-23%
CCOc1ccc(-n2c(N)c(C(=O)NCc3ccco3)c3nc4ccccc4nc32)cc1,-3,50µM*,6%,-2,-4%,5%
CCOc1ccc(NC(=O)NCc2ccccn2)cc1,13,-1%,1%,39,-4%,5%
COc1ccc(C(C)=O)cc1COC(=O)Cc1n[nH]c(=O)c2ccccc12,-3,18µM*,-8%,3,11%,2%
COc1cc(NS(=O)(=O)c2ccc([N+](=O)[O-])cc2)c2ncccc2c1,5,.,.,-11,18µM*,.
C=CCn1c(Cc2ccccc2)nc2c(cnn2-c2ccccc2)c1=O,13,-9%,-3%,11,13%,2%
COc1ccc(CNc2nc(-c3ccco3)nn2C(=O)c2ccccc2Cl)cc1,.,5%,-2%,.,.,.
COc1ccc2c(CN(C)Cc3ccccc3)cc(=O)oc2c1,.,.,-4%,.,.,.
COc1ccc(-c2nc(N)n(C(C)=O)n2)cc1,13,60%,3%,12,-1%,-12%
SMILES,CHX counter,Sm TGR block,TbPYK inhibitor,Shiga toxin inh,FBPA Giardia inh,LmPK inh
Cc1coc2cc3oc(=O)c(CCC(=O)NCCCn4ccnc4)c(C)c3cc12,-1,5%,0%,7,-9%,3%
COC(=O)c1c(-c2ccccc2)c[nH]c1C,24*,?,2%,82*,-4%,-1%
Cc1cccc(NC(=O)Nc2ccc([N+](=O)[O-])cc2)n1,15,-2%,1%,19,2%,4%
Cc1[nH]c2ccccc2c1/C=N/Nc1cccc(C(=O)O)c1,61*,45µM*,-12%,128*,-17%,-3%
Fc1ccc(Br)cc1C1C=C(c2ccc(Br)s2)Nc2ncnn21 (stereo not given),8,1.3µM*,1%,-1,13%,-1%
COc1cccc(C=O)c1OCCCOc1cccc2cccnc12,38*,?,4%,66*,-16%,2%
CC(C)(C=O)C1=CC(=O)c2ccccc2C1=O,28*,3.2µM*,?,25*,?,13µM*
COc1ccccc1CN1CCC2(CCNCC2)CC1,.,.,2%,.,1%,.
O=C(Nc1ccc(Cl)cc1)OCc1cncs1,60*,15%,-4%,121*,-6%,-4%
Cc1ccc(C)c(NCC(=O)c2ccc(Cl)cc2)c1,-2,-3%,-1%,11,4%,-1%
NC(=O)c1ccccc1N/C=C/C(=O)c1ccc(Cl)cc1Cl,33*,1%,-14%,72*,2%,16µM*
O=C(CN1C(=O)S/C(=C\c2ccccc2)C1=O)NNC(=O)c1ccccc1O,-3,-2%,-18%,4,-2%,-1%
COc1ccc(CNc2nc(-c3cccnc3)nn2C(=O)c2cccs2)cc1,29*,-5%,0%,13,-2%,4%
O=c1[nH]c2ccc(NCc3ccc(OCc4ccccc4Cl)cc3)cc2[nH]1,23*,-23%,0%,23,4%,0%
Cc1nn(-c2ccccc2)c2sc(C(=O)N(CC(=O)NC(C)(C)C)Cc3ccco3)cc12,19*,-21%,-9%,18,2%,1%
Cc1cccc(NC(=O)Nc2ccc(F)cc2)n1,17,3%,4%,63*,2%,10%
CC(=O)n1cc(N(C(=O)CCl)c2ccc(C)cc2)c2ccccc21,22*,0.71µM*,-1%,4,-1%,7%
O=C(OCC(=O)N1c2ccccc2Sc2ccccc21)C1CC(=O)N(Cc2ccco2)C1 (stereo not given),-4,28µM*,0%,10,-7%,5%
COc1ccccc1-c1noc(-c2ccc(NCc3ccco3)c([N+](=O)[O-])c2)n1,.,2%,4%,.,.,.
O=C(NCc1cccs1)Nc1ccc(Cl)cc1,45*,-17%,-11%,61*,3%,5%
